Experimental findings from PubChem BioAssay (Tox21) are described below.

“And” between values parts separate entries of the source, which are not always exact repeats. Identical values can stand only once. Inconclusive results are not listed. A number with no mark means an inactive call. The source made the active and inactive calls. Calls follow the shape of the dose curve; as a rule, active = well fitted curve in the direction sought with a large enough effect in the repeat runs; inconclusive = weak or mixed curves; inactive = no such curve, though single readings can be large; an effect the other way counts as inactive or inconclusive.

Experiment [1] in a line: qHTS RealTime-Glo MT Cell Viability Assay in HepG2 cells - 40 hour (AID 1224870). Also: nearly all actives have a fitted effect of over 50% in size. Put shortly:
(§1)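 Real-time viability: cells seeded at 600 per well together with NanoLuc and cell-permeant prosubstrate, compounds added after 5 h incubation. Luminescence tracked at 0, 8, 16, 24, 32 and 40 h of exposure.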
On the technique in general: qHTS replaces the single test concentration by a dilution series.

Experiment [2] is described as follows: A CellTox Green Cytotoxicity Assay to monitor cytotoxicity in HEK293 cells - 40 hour (AID 1224871). Also: nearly all actives have a fitted effect of over 45% in size. Also: potency is read from the fitted curve at half-maximal effect. Put shortly:
(§2)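 Cells (HEK293, 600/well) and dye reagent are dispensed together. After 5 h at 37 C, 23 nL compound is pinned in. Plates stay at 37 C for 40 h with fluorescence read at 0h, 8h, 16h, 24h, 32h and 40h.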

The nature of experiment [3]: qHTS RealTime-Glo MT Cell Viability Assay in HEK293 cells - 16 hour (AID 1224872). Also: top concentration of the series differs between compounds; nearly all actives have a fitted effect of over 50% in size. Put shortly: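 Viability tracked continuously by luminescence as live cells reduce a prosubstrate for NanoLuc; HEK293 cells preincubated 5 h, compound-treated at 37 C, and read at 0, 8, 16, 24, 32 and 40 h.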
Experiment [4] in a line: qHTS RealTime-Glo MT Cell Viability Assay in HepG2 cells - 8 hour (AID 1224873). Also: nearly all actives have a fitted effect of over 55% in size. The method, boiled down: as §1
Experiment [5] is described as follows: qHTS RealTime-Glo MT Cell Viability Assay in HEK293 cells - 40 hour (AID 1224874). Also: nearly all actives have a fitted effect of over 50% in size. The conditions noted are these: RealTime-Glo luminescence; max response: stronger effect = lower value. The method, boiled down: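 Real-time viability in HEK293: signal arises when living cells convert a prosubstrate for NanoLuc in the medium, so luminescence tracks viable cell number. Compound (23 nL, DMSO) added 5 h post-seeding; kinetic reads at 0–40 h, 37 C.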

Experiment [6] can be described thus: A CellTox Green Cytotoxicity Assay to monitor cytotoxicity in HEK293 cells - 24 hour (AID 1224875). Also: nearly all actives have a fitted effect of over 45% in size. Also: potency is read from the fitted curve at half-maximal effect. As to activity change: series mostly up to about 77 µM. The method, boiled down:
as §2

The nature of experiment [7]: A CellTox Green Cytotoxicity Assay to monitor cytotoxicity in HepG2 cells - 16 hour (AID 1224876). Also: nearly all actives have a fitted effect of over 45% in size. Also: potency is read from the fitted curve at half-maximal effect. Put shortly:
(§3)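 Cells and non-lytic dye reagent are dispensed together (600 HepG2 cells/well) and incubated 5 h before DMSO compound transfer. Kinetic fluorescence is then recorded in the same wells during 40 h at 37 C.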

Experiment [8] in a line: qHTS RealTime-Glo MT Cell Viability Assay in HepG2 cells - 32 hour (AID 1224877). Also: nearly all actives have a fitted effect of over 55% in size. Put shortly: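 Viability was tracked continuously by NanoLuc luminescence from prosubstrate reduced by living HepG2 cells, at successive time points over 40 h of compound exposure. Cells with reagent were preincubated 5 h at 37 °C before compound addition.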
Experiment [9] in a line: A CellTox Green Cytotoxicity Assay to monitor cytotoxicity in HepG2 cells - 24 hour (AID 1224878). Also: nearly all actives have a fitted effect of over 45% in size. Also: potency is read from the fitted curve at half-maximal effect. The method, boiled down:
as §3

The nature of experiment [10]: A CellTox Green Cytotoxicity Assay to monitor cytotoxicity in HepG2 cells - 40 hour (AID 1224879). Also: nearly all actives have a fitted effect of over 40% in size. Also: potency is read from the fitted curve at half-maximal effect. The method, boiled down: as §3
% is scaled to controls: 0 for no effect and ±100 for the full control effect.

Regarding `Cc1cc2c(cc1S(N)(=O)=O)S(=O)(=O)CCC2`, the Potency result in [1], in [2], in experiment [3], in experiment [4], in experiment [6] and in experiment [7] was “inactive” in each case. Besides, the Potency entry in [8], in experiment [9] and in [10] was “inactive” in each case. For the same compound, in experiment [5], the max response was 2.68%.
Take `Cc1cccc(C)c1NC(=O)C(C)N` (stereo not given): the Potency entry in [1], in [3], in [4] and in experiment [8] was “inactive” in each case. In addition, the Potency in experiment [2] is 19 µM (active); in experiment [6] it was 21.3 µM (active); in [7], 21.3 µM (active); in experiment [9] it was 21.3 µM (active); in experiment [10] it was 23.9 µM (active). In experiment [5], the max response was 4.07%.
Regarding `CC(C)OC(=O)c1ccccc1`, the Potency entry in [1], in experiment [2], in experiment [3], in experiment [4], in experiment [6] and in experiment [7] was “inactive” each time. Further, the Potency result in experiment [8] and in experiment [10] was “inactive” throughout. The max response in experiment [5] is 0.492%.
Regarding `O=C(O)CN(CCOCCOCCN(CC(=O)O)CC(=O)O)CC(=O)O`, the activity change, negative = cytotoxic in [1] is 0.968% [at 0.29 µM]; in experiment [8], 3% [at 0.29 µM]. The values for the cytotoxicity increase in experiment [2], in experiment [7] and in [10] were 0.853% [at 0.29 µM], -23.6% [at 0.29 µM] and -20% [at 0.29 µM], respectively. For the same compound, in experiment [3], the activity change, negative = cytotoxicity is -0.382% [at 0.29 µM]. In experiment [4], the viability change, negative = cytotoxic was -0.725% [at 0.29 µM]. Moreover, in experiment [5], the max response is 6.77%. The activity change in experiment [6] was 5.13% [at 0.29 µM, stronger effect = higher value]. Besides, the cytotoxicity in experiment [9] was -22.1% [at 0.29 µM].
On to `CC1(C)CO[C@@H](CC(=O)O)CN1`, for which the Potency entry in experiment [1], in experiment [2], in [3], in experiment [4], in experiment [6] and in [7] was “inactive” each time. Further, the Potency result in [8], in [9] and in experiment [10] was “inactive” throughout. In addition, the max response in experiment [5] was 4.58%.
Take `O=C1OC(=O)C2CCCCC12` (stereo not given): the Potency result in [1], in [2], in experiment [3], in experiment [4], in [6] and in [7] was “inactive” each time. For the same compound, the Potency entry in experiment [8] and in [10] was “inactive” throughout. Further, in experiment [5], the max response was 1.13%.
As to `Cn1cc(S(C)=O)c(=O)c2ccc(F)cc21` (stereo not given), the Potency result in experiment [1], in experiment [2], in [3], in [4], in experiment [6] and in experiment [7] was “inactive” throughout. Further, the Potency result in experiment [8] and in experiment [10] was “inactive” throughout. Moreover, the max response in experiment [5] is -13.8%.
In the case of `C/C=C(\C)C#N`, the Potency result in experiment [1], in experiment [2], in [3], in experiment [4], in [6] and in experiment [7] was “inactive” each time. The Potency result in experiment [8], in [9] and in experiment [10] was “inactive” in each case. Further, the max response in [5] was -3.01%.
For the compound `CCC(C)S` (stereo not given), the activity change, negative = cytotoxic was 2.53% [at 2.72 µM] in experiment [1] and -0.778% [at 2.72 µM] in experiment [8]. Moreover, the cytotoxicity increase was -0.869% [at 2.72 µM] in [2], 0.507% [at 2.72 µM] in experiment [7] and -0.0934% [at 2.72 µM] in [10]. The activity change, negative = cytotoxicity in experiment [3] is 0.797% [at 2.72 µM]. Moreover, the viability change, negative = cytotoxic in [4] is 0.999% [at 2.72 µM]. Also, in experiment [5], the max response is 2.1%. The activity change in experiment [6] was 2.02% [at 2.72 µM, stronger effect = higher value]. The cytotoxicity in experiment [9] was 1.18% [at 2.72 µM].
Regarding `CCn1nc(C(=O)O)c(=O)c2cc3c(cc21)OCO3`, the Potency result in experiment [1], in experiment [2], in experiment [3], in experiment [4], in [6] and in [7] was “inactive” in each case. Besides, the Potency entry in experiment [8], in experiment [9] and in [10] was “inactive” in each case. The max response in experiment [5] was 4.37%.
In the case of `COc1c(N2C[C@@H]3CCCN[C@@H]3C2)c(F)cc2c(=O)c(C(=O)O)cn(C3CC3)c12`, the Potency result in [1], in experiment [2], in experiment [3], in experiment [4], in [6] and in [7] was “inactive” each time. Besides, the Potency result in experiment [8], in experiment [9] and in experiment [10] was “inactive” in each case. Further, in experiment [5], the max response is -3.41%.
On to `O=C1CCCCCCCCCCCN1`, for which the Potency entry in experiment [1], in experiment [2], in [3], in experiment [4], in [6] and in experiment [7] was “inactive” in each case. In addition, the Potency entry in [8] and in [10] was “inactive” throughout. Besides, the max response in [5] was 0.14% and 1.61%.
`Nc1ccc(S(=O)(=O)Nc2ccnn2-c2ccccc2)cc1`: the activity change, negative = cytotoxic was 0.768% [at 15.8 µM] in [1] and 1.3% [at 15.8 µM] in [8]. In addition, the Potency result in experiment [2] is “inactive”. Further, in experiment [3], the activity change, negative = cytotoxicity is 9.13% [at 15.8 µM]. In addition, the viability change, negative = cytotoxic in experiment [4] is -7.88% [at 15.8 µM]. For the same compound, in experiment [5], the max response was 3.19%. The activity change in experiment [6] was 1.21% [at 15.8 µM, stronger effect = higher value]. The cytotoxicity increase in experiment [7] was 2.84% [at 15.8 µM]; in [10], 1.49% [at 15.8 µM]. For the same compound, in experiment [9], the cytotoxicity was -1.77% [at 15.8 µM].
For `CC(C)NCC(O)c1ccc(NS(C)(=O)=O)cc1` (stereo not given), the Potency result in [1], in experiment [2], in experiment [3], in experiment [4], in [6] and in [7] was “inactive” each time. Moreover, the Potency result in experiment [8] and in experiment [10] was “inactive” in each case. The max response in [5] is 4.96%.
